For part of these data: Potency and affinity values are given separately.

Holding throughout (design): scale not given: direction of the effect not stated beside the values
Assay [1] has as its target Protein translocase subunit SecA (Escherichia coli (strain K12)) (UniProt P10408). The assay can be described thus: Assay to Identify E. coli SecA ATPase Inhibitors. It counts as functional. As to conditions: 30 µM.
For assay [2], the target named is T1, Ubiquitin-activating enzyme e1, putative (Leishmania donovani (strain BPK282A1)) (UniProt E9BSI1).
T1 sequence (whole entry): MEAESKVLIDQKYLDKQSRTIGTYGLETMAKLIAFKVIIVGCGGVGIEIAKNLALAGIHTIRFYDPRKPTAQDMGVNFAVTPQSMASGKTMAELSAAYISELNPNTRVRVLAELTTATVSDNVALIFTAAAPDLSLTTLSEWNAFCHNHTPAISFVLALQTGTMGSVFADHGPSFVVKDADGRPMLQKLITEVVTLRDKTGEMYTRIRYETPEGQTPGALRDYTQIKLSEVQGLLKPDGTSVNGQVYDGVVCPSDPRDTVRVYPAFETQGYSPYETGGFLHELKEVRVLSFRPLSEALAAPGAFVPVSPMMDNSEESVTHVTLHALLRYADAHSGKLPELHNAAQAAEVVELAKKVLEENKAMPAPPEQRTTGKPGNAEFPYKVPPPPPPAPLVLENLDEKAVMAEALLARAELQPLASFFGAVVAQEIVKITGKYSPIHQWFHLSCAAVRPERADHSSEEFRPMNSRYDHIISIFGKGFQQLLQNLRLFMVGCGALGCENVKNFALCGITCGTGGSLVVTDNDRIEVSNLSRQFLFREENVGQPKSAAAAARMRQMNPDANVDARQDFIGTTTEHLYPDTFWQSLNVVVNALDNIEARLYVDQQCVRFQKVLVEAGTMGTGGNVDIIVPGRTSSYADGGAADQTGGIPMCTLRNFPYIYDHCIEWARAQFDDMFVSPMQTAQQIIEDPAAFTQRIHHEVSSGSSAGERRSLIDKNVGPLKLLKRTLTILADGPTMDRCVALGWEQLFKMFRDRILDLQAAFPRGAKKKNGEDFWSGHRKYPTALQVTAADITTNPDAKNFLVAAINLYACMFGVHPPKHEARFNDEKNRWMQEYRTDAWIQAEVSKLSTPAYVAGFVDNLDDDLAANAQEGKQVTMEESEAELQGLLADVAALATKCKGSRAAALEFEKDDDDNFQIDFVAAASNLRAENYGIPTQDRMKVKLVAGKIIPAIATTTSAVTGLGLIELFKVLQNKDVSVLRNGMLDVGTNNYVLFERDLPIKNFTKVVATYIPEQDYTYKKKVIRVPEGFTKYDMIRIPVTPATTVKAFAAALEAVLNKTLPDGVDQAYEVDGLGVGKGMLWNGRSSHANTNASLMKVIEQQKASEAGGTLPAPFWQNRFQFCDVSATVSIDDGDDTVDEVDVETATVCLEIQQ
As to the kind of experiment: Leishmania donovani Ubiquitin Activating Enzyme (LdE1). As to conditions: 30 µM. It is filed as functional.

In assay [3] the target is AMP-activated protein kinase, AMPK (Homo sapiens) (UniProt P54646+O43741+P54619+Q9UGJ0+Q9Y478+Q13131+Q9UGI9). As to the kind of experiment: AMP-dependent Kinase enzyme assay. An in vitro enzyme assay that detects ADP turnover that is directly proportional to AMPK activity. This uses naive AMPK that is activated during the assay with MK-8722. It counts as functional. The conditions noted are these: 30 µM.

The target of assay [4] is Sialic acid-binding Ig-like lectin 9 (Homo sapiens) (UniProt Q9Y336). The assay can be described thus: Hs-Siglec9 ALPHAscreen SOP 20170721. As to conditions: 10 µM. (In Alpha technology, singlet oxygen from a donor bead excites a nearby acceptor bead.)
The test system of the next assay is Trypanosoma cruzi. The assay can be described thus: Trypanosoma cruzi phosphomannomutase and mannose-1-phosphate guanylyltransferase assay. It is filed as functional. As to conditions: 10 µM.
The target of assay [5] is T2, Arginase-2, mitochondrial (Homo sapiens) (UniProt P78540).
T2 sequence (whole entry): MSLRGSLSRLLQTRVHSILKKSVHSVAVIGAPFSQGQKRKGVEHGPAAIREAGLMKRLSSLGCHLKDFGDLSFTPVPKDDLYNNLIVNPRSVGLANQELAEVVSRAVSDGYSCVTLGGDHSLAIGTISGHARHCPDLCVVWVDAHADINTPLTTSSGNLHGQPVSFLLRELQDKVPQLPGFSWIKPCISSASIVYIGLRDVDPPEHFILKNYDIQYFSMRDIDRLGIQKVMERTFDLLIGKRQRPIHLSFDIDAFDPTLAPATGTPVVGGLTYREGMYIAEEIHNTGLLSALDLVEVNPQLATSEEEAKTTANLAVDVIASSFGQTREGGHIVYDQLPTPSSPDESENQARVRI
As to the kind of experiment: in vitro enzyme assay to detect the production of urea directly proportional to the activity of Arginase II. Note: in the data most compounds retested in dose-response had high values. It is filed as functional. The conditions noted are these: 33.3 µM.

Assay [6] concerns the target T3, Proteasome subunit beta (Trypanosoma cruzi) (UniProt O96673).
T3 sequence (whole entry): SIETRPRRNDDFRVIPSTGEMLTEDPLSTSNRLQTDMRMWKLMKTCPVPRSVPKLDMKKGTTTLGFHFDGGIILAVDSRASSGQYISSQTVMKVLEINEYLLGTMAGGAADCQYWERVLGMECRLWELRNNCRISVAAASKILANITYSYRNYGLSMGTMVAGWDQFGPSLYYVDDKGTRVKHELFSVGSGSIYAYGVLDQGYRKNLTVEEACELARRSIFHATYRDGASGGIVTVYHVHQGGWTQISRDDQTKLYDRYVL
As to the kind of experiment: Trypanosoma cruzi proteasome chymotrypsin-like activity (TcProtChymo) assay. Note: in the data most compounds retested in dose-response had high values. It is filed as functional. The conditions noted are these: 9.37 µM.

Another assay is filed under the species Homo sapiens. As to the kind of experiment: To identify inhibition of the IFN signalling (Jak-Stat) pathway via expression of an eGFP reporter gene under the control of an IFN-stimulated response element (ISRE) containing MxA promoter. It counts as functional. As to conditions: 30 µM. For orientation: Reporter assays use an easily measured gene product as a stand-in for the process of interest.

Assay [7] deals with T4, Tyrosyl-tRNA synthetase, putative (Trypanosoma cruzi (strain CL Brener)) (UniProt Q4DSP6).
T4 sequence (whole entry): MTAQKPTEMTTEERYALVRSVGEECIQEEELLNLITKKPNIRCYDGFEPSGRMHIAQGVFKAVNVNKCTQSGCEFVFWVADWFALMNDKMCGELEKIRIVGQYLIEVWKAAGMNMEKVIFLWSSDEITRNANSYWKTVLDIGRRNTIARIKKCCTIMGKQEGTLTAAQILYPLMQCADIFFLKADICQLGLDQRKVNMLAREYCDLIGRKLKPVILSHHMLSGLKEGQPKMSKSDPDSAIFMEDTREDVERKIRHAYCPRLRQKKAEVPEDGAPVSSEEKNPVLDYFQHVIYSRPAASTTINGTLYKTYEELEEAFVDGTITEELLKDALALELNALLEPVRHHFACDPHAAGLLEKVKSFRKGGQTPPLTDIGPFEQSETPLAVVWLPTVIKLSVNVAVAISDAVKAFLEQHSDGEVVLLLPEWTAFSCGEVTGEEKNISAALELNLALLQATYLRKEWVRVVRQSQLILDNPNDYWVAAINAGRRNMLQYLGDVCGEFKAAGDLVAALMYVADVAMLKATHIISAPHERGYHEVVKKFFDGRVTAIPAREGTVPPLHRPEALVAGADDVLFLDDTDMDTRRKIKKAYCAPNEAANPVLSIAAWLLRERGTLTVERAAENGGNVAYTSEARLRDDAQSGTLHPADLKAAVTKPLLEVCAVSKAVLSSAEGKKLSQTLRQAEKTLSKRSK
The assay can be described thus: Trypanosoma cruzi tyrosyl tRNA synthetase (TcYRS) _High Tyrosine SOP. Note: in the data most compounds retested in dose-response had high values. As to conditions: 30 µM. It is filed as functional.

The target of assay [8] is T4, Tyrosyl-tRNA synthetase, putative (Trypanosoma cruzi (strain CL Brener)). The assay can be described thus: Trypanosoma cruzi tyrosyl tRNA synthetase (TcYRS) SOP. It is filed as functional. As to conditions: 30 µM.
Assay [9] deals with Chromo domain-containing protein 1 (Saccharomyces cerevisiae (strain ATCC 204508 / S288c) (Baker's yeast)) (UniProt P32657). As to the kind of experiment: ScCHD-1 Enzyme Inhibition Assay. Note: in the data most compounds retested in dose-response had high values. The conditions noted are these: 30 µM. It counts as functional.
Sequence of Chromo domain-containing protein 1 (Saccharomyces cerevisiae (strain ATCC 204508 / S288c) (Baker's yeast)) (P32657 whole entry, the tested form may be a part): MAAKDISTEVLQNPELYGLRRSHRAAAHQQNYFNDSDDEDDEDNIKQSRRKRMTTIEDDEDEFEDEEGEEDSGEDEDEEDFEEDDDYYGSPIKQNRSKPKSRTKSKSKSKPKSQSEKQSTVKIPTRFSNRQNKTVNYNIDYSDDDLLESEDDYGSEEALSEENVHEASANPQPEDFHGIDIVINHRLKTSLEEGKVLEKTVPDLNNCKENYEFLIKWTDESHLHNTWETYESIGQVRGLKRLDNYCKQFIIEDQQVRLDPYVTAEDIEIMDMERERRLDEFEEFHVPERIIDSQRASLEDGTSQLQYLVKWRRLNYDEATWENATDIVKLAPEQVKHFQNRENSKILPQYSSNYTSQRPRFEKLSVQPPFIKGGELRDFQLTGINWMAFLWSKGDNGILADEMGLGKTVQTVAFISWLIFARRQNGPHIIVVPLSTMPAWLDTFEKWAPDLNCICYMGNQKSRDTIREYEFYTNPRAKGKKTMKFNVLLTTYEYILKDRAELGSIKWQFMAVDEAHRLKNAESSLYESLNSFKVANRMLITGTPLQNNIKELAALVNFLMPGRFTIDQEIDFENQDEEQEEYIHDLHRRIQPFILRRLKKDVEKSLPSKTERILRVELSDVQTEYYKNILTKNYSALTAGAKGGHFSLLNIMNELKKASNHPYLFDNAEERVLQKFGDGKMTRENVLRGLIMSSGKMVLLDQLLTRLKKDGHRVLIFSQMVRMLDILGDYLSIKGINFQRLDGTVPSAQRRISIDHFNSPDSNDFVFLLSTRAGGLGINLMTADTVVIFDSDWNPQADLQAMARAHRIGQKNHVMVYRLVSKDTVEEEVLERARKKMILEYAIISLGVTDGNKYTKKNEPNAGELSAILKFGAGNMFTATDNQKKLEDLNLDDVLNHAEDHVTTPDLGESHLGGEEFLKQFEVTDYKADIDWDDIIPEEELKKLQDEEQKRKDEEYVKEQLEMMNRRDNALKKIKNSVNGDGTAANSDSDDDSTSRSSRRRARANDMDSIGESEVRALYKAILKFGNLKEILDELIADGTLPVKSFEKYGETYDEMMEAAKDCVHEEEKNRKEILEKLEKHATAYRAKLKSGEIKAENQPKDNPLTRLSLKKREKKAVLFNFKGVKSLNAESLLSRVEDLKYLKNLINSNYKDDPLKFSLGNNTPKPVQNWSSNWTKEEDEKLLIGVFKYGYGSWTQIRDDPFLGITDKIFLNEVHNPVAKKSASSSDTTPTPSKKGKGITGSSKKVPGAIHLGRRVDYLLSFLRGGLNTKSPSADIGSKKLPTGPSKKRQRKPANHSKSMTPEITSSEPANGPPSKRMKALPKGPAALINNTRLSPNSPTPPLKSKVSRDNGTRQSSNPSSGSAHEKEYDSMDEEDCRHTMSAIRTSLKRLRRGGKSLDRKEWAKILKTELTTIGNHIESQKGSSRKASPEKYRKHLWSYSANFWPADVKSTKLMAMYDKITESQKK

Sequence of Protein translocase subunit SecA (Escherichia coli (strain K12)) (P10408 whole entry): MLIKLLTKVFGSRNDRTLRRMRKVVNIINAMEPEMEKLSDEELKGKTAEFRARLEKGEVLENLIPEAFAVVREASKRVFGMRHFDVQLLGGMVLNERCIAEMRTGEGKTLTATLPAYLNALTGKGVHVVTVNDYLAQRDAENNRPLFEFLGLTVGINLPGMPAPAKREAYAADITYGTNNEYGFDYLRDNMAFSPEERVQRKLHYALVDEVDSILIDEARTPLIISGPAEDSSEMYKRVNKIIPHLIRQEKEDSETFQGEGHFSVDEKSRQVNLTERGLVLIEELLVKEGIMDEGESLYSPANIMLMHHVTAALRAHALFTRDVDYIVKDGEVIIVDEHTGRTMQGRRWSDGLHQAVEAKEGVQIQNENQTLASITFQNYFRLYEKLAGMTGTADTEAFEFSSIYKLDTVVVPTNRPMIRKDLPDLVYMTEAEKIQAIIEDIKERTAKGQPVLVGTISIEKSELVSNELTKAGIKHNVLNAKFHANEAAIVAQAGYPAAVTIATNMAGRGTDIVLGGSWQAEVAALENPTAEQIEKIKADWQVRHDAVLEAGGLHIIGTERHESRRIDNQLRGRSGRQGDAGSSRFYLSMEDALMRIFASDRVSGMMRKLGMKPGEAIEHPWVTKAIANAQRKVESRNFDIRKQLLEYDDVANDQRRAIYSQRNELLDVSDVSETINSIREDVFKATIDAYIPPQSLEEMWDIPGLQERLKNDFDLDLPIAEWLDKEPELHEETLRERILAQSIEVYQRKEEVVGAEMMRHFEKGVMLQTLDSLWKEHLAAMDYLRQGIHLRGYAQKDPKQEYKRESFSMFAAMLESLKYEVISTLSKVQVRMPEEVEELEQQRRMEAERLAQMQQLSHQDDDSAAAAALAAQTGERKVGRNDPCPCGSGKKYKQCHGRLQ
Sequence of Sialic acid-binding Ig-like lectin 9 (Homo sapiens) (Q9Y336 whole entry): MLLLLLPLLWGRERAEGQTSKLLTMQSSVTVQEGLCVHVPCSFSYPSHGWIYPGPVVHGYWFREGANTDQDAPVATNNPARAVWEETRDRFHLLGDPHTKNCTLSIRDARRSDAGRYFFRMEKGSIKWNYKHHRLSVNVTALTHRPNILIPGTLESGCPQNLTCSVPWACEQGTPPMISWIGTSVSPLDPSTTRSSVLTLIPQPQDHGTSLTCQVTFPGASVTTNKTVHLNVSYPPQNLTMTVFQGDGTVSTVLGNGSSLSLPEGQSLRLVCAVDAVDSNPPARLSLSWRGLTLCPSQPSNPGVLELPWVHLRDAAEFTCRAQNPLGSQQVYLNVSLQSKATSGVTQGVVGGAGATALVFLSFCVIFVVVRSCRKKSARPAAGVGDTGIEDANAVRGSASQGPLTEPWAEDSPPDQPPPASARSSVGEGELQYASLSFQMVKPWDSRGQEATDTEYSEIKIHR

Take `CN(Cc1cccc(F)c1)C1CCN(CCc2ccccn2)CC1`: the Percent Effect in assay [1] was -3.25%; in assay [2], 21.6%; in assay [3], -5.03%; in assay [4], -1.38%; in the assay on Trypanosoma cruzi, -0.65%; in [5], -1.29%. Also, the Percent Effect is 9.34% in assay [6]; 20.8% in the assay listed under Homo sapiens; 3.96% in assay [7]; 13.4% in assay [8]; -4.09% in [9].

In the case of `Cc1nc(CCCNC(=O)C2CC(=O)N(C(C)(C)C)C2)sc1C` (centres undefined), the Percent Effect in assay [1] was -3.07%; in [2], 5.48%; in assay [3] it was -0.283%; in assay [4], 4.12%; in the assay on Trypanosoma cruzi, -3.57%; in assay [5], -2%. The Percent Effect in assay [6] is 7.79%; in the assay filed under Homo sapiens, 12.9%; in [7], 5.21%; in assay [8] it was 13.6%; in [9], -5.51%.

Turning to `CC1CCCN(C(=O)CCc2cccnc2)C1` (centres undefined), the Percent Effect in [1] is 2.47%; in assay [2] it was 17.7%; in assay [3], 0.257%; in assay [4], -8.86%; in the assay with Trypanosoma cruzi it was -5.57%; in [5], 6.84%. The Percent Effect in assay [6] was 7.29%; in the assay filed under Homo sapiens, 25.3%; in [7], 3.45%; in assay [8], 16.5%; in [9], -0.749%.

`CS(=O)(=O)N1CCc2c(cccc2NC(=O)CC(F)(F)F)C1`: the Percent Effect in assay [1] was -3.17%; in assay [2] it was 5.26%; in assay [3], 4.53%; in assay [4], -1.3%; with Trypanosoma cruzi, -2.04%; in assay [5], 0%. Besides, the Percent Effect was 11.8% in assay [6]; -9.3% in the assay filed under Homo sapiens; 4.25% in [7]; 10.4% in assay [8]; -6.43% in assay [9].

With `CC(C)Oc1ncnc2c1CCN(Cc1cccs1)CC2`, the Percent Effect was 3.01% in [1]; 0% in assay [2]; 24.6% in assay [3]; 8.66% in assay [4]; -0.193% with Trypanosoma cruzi; -43.9% in assay [5]. The Percent Effect in assay [6] was 3.76%; in the assay filed under Homo sapiens, 8.59%; in [7], 6.25%; in assay [8], 10%; in [9] it was -1.96%.

Consider `O=C1OCCN1CCc1nc(-c2cc3c4c(c2)CC(=O)N4CCC3)cs1`, for which the Percent Effect was -8.45% in assay [1]; 0% in assay [2]; 4.43% in assay [3]; -2.26% in assay [4]; -7.87% with Trypanosoma cruzi; -0.712% in assay [5]. The Percent Effect in [6] was 9.97%; in the assay listed under Homo sapiens it was 47.2%; in assay [7] it was 0.971%; in [8], 0%; in assay [9], -5.4%.

As for `CCc1noc(C)c1C(=O)N1CCCC1Cn1cc(C)cn1` (centres undefined), the Percent Effect in [1] was -3.44%; in [2], 15.8%; in assay [3] it was 8.82%; in assay [4] it was -9.39%; in the assay on Trypanosoma cruzi, -10.4%; in assay [5], 0%. Also, the Percent Effect in [6] was 3.64%; in the assay filed under Homo sapiens, -1.17%; in [7] it was 2.46%; in assay [8], 1.24%; in [9] it was -10.2%.

Take `CS(=O)(=O)CCC(=O)NC1(c2cccc(Br)c2)CC1`: the Percent Effect is -2.11% in [1]; 13.5% in [2]; -4.94% in assay [3]; 18.2% in assay [4]; 6.37% with Trypanosoma cruzi; 1.43% in assay [5]. Besides, the Percent Effect in assay [6] is 15%; in the assay filed under Homo sapiens, -3.85%; in assay [7], 3.7%; in assay [8] it was 12.2%; in assay [9] it was -3.61%.

As for `O=C1NC(c2ccccc2)=N[C@@]12CC[C@@H]1CN(Cc3ccco3)C[C@@H]12`, the Percent Effect is -0.246% in assay [1]; 5.33% in assay [2]; 1.87% in [3]; -5.18% in assay [4]; 2.32% in the assay on Trypanosoma cruzi; -47.5% in assay [5]. Moreover, the Percent Effect in [6] is -0.513%; in the assay filed under Homo sapiens, 4.89%; in assay [7] it was 2.08%; in [8] it was -5%; in assay [9], -2.32%.

Source of the values: ChEMBL document CHEMBL3988442, “University of Dundee, Small-Polar-MMV Screening Library” (2021).
